Here are results for ten molecules from PubChem BioAssay.

For part of these data: Entries with a potency or affinity are not part of this list. Results filed as inconclusive are left out. The source made the active and inactive calls.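 How the source made its calls, unless noted: active means fitted dose curve reaches 40% lysis signal rise at or below the highest valid concentration tested for that sample; inconclusive means flat fit between 30% and 70%, or poor curve fit; inactive means signal falls, stays flat within 30%, or no crossing.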

A short description of test [1]: small molecules captured by biotinylated probe aFSTL3 – biochemical, small-molecule microarray, fluorescence 635/667, stem cell growth factor project, primary screen (AID 1064).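 Further: measures binding of the biotinylated anti-FSTL3 antibody to printed compounds.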 Conditions: higher = more signal.
Test [2] is described as follows: binders from COS7 lysate, DM2A8 probe, primary screen, torsin A project, cell lysate, small-molecule microarray, fluorescence 635/667 (AID 1065). Conditions: higher = more signal, COS7 lysate expressing mutant human TOR1A.
Test [3] is described as follows: small molecules captured by biotinylated probe aFGF2 – biochemical, small-molecule microarray, fluorescence 635/667, stem cell growth factor project, primary screen (AID 1067).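 Further: measures binding of biotinylated aFGF2 protein to printed compounds on slides; z-score merges feature fluorescence and signal-to-noise across triplicate slides.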 The note with it: higher = more signal.
Test [4] can be described thus: small molecules captured by biotinylated probe aFGF10 – biochemical, small-molecule microarray, fluorescence 635/667, stem cell growth factor project, primary screen (AID 1071).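 Further: score merges 667 nm spot intensity and signal to noise from triplicate slides.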 The note with it: higher = more signal.
In test [5] the target is Neurogenic locus notch homolog protein 2 (Homo sapiens) (UniProt Q04721). Description: small molecules binding Notch2 protein – biochemical, small-molecule microarray, 635 nm fluorescence, stem cell growth factors, primary screen (AID 1073). Conditions: higher = more signal.
The target in test [6] is Pro-neuregulin-1, membrane-bound isoform (Homo sapiens) (UniProt Q02297). Description: small molecules binding neuregulin-1 protein – biochemical, small-molecule microarray, fluorescence 635/667, psychiatric disease protein project, primary screen (AID 1075).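 Further: score combines 667 nm spot fluorescence with signal to noise.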 Conditions: NRG1 binding, 635 nm fluorescence, higher = more signal.
The subject of test [7] is Neuregulin-1 EGF-like domain. The test can be described thus: small molecules binding NRG1 EGF domain – biochemical, small-molecule microarray, 635 nm fluorescence, primary screen (AID 1081).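 Further: binding of the protein to compounds printed on small-molecule microarray slides.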 Conditions: higher = more signal.
Test [8] is described as follows: FRG1 expression reporter modulators in myotubes – cell-based, C2C12 myotubes, firefly/Renilla luciferase, luminescence, FRG1 inhibition for FSHD, primary screen (AID 1084). The note with it: FRG1 promoter luciferase, higher = more signal, called active from +8 up or from −8 down.
Test [9] in a line: small molecules captured by biotinylated probe aFST – biochemical, small-molecule microarray, fluorescence 635/667, stem cell growth factor project, primary screen (AID 1086).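 Further: score merges 667 nm fluorescence with signal-to-noise of each printed compound spot.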 Conditions: higher = more signal.
A short description of test [10]: binders of probe aHhip on microarray, primary screen, stem cell growth factor project, biochemical, small-molecule microarray, fluorescence 635/667 (AID 1087).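 Further: score merges spot fluorescence at 667nm with spot signal to noise ratio.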 The note with it: higher = more signal.
In test [11] the test system is PRMT1 (protein arginine N-methyltransferase 1). Description: small molecules binding arginine methyltransferase PRMT1 – biochemical, small-molecule microarray, 635 nm fluorescence, primary screen (AID 1088).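 Further: binding of Prmt1 protein to compounds spotted on small-molecule microarray slides.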 The note with it: higher = more signal.
The nature of test [12]: growth effects on S. cerevisiae YJM789 – YJM789 clinical isolate, OD600, 24 h, basal, primary screen (AID 1089).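 Further: growth of clinical yeast isolate S. cerevisiae YJM 789 seeded 1000 cells per well.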 Conditions: higher = more signal, called active from +8 up or from −8 down.
The nature of test [13]: S. pombe growth modifiers, basal conditions – strain 972, OD600, 24 h, no modulator, primary screen (AID 1090).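 Further: basal condition with compound alone and no growth modifier present.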 The note with it: S. pombe 972 growth, higher = more signal, called active from +8 up or from −8 down.
Test [14] can be described thus: budding yeast growth modifiers under rapamycin – strain BY4716, OD600, 96 h, primary screen (AID 1091). The note with it: S. cerevisiae BY4716 + rapamycin, higher = more signal, called active from +8 up or from −8 down.
Test [15] deals with Torsin-1A-interacting protein 2 (Homo sapiens) (UniProt Q8NFQ8). The test can be described thus: small molecules binding lysate-expressed LULL1 – cell lysate, human LULL1 lysate, 635/667 nm fluorescence, primary screen (AID 1092).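 Further: score merges per-feature 667 nm fluorescence with signal-to-noise.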 Conditions: small-molecule microarray, hLULL1 lysate binding, 635 nm fluorescence; higher = more signal.
Test [16] is described as follows: optical density change of DRC41 E. coli – strain DRC41, OD650, 24 h, E. coli filamentation project, primary screen (AID 1093).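 Further: MC1000 strain lacking acrAB efflux and sulA so SOS filamentation is blocked.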 The note with it: E. coli DRC41 growth, higher = more signal, called active from +8 up or from −8 down.
Test [17] in a line: fungal growth arrest, C. neoformans – Alamar Blue, cherry-picks, dose response (AID 686998;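 active means falling signal with fitted half-maximal potency no higher than twice the top valid tested dose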). The note with it: Cryptococcus neoformans growth, 24 h; series mostly up to 35 µM.
Test [18] is described as follows: C. neoformans lysis by adenylate kinase leakage – AK release luminescence, cherry-picks, dose response (AID 687000).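 Further: luminescent detection of adenylate kinase leaking from lysed yeast; 0% = median neutral control signal and 100% = double that signal.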 The note with it: 4 h, 100% = twice the neutral-control signal; series mostly up to 15 µM.
The nature of test [19]: viability loss in HepG2 hepatoma cells – cell-based, cherry-picks, set 2, cytotoxicity control, dose response (AID 687002;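 active means a dose-response fit showing signal loss, with half-maximal concentration no higher than twice the top tested dose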). The note with it: ATP luminescence (CellTiter-Glo), 48 h; series mostly up to 26 µM.

Chain of Neurogenic locus notch homolog protein 2 (Homo sapiens) (Q04721 whole entry, looked up, canonical isoform): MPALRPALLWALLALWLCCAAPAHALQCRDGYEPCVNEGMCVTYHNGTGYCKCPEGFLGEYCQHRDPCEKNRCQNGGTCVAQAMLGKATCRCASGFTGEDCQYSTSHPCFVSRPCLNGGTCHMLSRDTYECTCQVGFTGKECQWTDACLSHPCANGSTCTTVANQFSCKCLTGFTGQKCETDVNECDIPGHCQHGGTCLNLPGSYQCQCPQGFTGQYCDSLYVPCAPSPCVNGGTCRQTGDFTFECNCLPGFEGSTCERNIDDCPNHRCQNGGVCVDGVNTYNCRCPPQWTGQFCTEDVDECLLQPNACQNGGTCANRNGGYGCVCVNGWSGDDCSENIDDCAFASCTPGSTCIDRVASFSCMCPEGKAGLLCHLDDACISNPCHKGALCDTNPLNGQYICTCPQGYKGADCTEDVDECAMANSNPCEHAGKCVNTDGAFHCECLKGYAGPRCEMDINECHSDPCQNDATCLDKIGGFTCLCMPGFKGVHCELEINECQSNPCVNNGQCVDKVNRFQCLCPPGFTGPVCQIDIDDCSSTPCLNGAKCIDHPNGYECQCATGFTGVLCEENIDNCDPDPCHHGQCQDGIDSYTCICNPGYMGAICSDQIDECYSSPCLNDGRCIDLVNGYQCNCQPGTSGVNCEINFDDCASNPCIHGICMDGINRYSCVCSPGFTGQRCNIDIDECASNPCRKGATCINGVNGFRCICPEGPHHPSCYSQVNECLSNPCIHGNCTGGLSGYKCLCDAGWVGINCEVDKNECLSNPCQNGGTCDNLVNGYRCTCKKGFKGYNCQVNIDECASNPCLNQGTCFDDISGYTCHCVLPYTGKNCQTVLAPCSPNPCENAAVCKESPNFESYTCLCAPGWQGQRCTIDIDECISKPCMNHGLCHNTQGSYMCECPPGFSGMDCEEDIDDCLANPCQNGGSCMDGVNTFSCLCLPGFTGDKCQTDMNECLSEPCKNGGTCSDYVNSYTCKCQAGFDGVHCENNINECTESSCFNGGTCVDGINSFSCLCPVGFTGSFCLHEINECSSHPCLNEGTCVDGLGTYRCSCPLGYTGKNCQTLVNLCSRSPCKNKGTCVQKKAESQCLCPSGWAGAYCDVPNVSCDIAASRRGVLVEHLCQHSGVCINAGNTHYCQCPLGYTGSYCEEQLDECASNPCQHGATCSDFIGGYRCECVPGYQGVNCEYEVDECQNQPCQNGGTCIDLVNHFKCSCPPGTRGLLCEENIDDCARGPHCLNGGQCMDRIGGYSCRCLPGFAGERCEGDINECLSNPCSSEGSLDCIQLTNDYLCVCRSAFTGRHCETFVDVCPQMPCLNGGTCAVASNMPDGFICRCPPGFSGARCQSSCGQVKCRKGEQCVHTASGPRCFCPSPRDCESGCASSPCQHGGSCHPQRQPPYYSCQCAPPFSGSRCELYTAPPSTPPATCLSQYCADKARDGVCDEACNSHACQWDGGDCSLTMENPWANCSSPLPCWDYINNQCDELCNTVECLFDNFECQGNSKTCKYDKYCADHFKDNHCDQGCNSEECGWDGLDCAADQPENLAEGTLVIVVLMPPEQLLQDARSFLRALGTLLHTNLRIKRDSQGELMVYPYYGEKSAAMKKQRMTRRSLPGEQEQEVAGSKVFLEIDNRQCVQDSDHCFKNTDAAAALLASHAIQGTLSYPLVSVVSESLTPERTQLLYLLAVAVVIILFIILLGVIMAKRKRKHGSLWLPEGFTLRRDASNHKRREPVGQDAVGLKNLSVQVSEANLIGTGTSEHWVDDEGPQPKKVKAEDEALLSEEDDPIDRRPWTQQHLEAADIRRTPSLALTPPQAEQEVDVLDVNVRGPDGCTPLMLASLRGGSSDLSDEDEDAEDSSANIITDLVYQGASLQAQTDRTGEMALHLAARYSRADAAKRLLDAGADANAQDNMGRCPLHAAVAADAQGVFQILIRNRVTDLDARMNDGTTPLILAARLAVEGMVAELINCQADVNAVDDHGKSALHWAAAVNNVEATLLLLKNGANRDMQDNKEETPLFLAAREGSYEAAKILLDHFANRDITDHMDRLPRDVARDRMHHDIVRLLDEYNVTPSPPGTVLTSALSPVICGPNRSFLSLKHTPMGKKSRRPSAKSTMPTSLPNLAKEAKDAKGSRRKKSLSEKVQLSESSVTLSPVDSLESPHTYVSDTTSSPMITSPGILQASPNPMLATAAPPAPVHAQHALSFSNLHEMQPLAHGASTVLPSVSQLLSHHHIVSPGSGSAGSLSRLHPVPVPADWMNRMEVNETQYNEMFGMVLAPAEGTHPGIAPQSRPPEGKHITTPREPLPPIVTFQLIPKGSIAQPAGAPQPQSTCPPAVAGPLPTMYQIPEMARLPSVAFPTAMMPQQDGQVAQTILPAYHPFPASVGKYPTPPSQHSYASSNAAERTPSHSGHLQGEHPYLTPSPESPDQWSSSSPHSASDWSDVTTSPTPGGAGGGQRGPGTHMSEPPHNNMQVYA
Chain of Pro-neuregulin-1, membrane-bound isoform (Homo sapiens) (Q02297 whole entry, looked up, the tested form may be a part, canonical isoform): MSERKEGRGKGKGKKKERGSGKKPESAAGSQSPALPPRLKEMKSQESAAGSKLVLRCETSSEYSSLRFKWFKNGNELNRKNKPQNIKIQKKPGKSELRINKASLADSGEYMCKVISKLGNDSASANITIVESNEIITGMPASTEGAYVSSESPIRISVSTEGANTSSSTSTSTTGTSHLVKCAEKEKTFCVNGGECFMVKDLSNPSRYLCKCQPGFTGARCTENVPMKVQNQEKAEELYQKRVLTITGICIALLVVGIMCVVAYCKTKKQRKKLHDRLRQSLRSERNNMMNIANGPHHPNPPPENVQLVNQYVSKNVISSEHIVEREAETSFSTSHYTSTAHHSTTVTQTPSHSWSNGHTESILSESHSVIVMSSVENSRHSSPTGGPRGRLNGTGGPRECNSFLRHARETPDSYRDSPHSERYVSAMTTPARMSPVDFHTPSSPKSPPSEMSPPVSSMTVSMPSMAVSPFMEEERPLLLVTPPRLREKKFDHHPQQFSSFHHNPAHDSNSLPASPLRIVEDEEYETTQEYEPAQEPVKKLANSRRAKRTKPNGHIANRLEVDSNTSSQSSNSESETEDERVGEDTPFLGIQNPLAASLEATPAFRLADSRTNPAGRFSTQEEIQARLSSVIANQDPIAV
Chain of Torsin-1A-interacting protein 2 (Homo sapiens) (Q8NFQ8 whole entry, looked up): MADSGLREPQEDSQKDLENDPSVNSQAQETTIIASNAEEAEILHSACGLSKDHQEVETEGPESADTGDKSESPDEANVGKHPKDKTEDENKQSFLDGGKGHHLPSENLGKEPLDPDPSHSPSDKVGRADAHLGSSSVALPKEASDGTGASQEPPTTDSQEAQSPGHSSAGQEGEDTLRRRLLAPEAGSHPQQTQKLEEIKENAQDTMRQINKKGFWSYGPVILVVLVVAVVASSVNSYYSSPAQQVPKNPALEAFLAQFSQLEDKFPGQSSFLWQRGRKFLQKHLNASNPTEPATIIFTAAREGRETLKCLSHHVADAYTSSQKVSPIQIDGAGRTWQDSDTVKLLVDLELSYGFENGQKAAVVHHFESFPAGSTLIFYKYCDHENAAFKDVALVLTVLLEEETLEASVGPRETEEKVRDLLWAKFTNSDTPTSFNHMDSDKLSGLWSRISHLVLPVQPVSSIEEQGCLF

Take `COc1ccc([Si](C)(C)[C@@H]2[C@@H](CCn3cc(CCO)nn3)O[C@]3(C(=O)N(Cc4ccc(N5C(=O)c6cccc7cccc5c67)cc4)c4ccccc43)[C@H]2C)cc1`: the composite z-score is -0.279 in test [1]; 0.749 in test [2]; -0.0656 in test [3]; -0.0139 in test [4]; 0.142 in [5]; 1.26 in test [6]. The composite z-score in test [7] was 0.742; in test [9], 0.299; in test [10], 0.154; in [11], 1.51; in test [15], 0.986. Moreover, the z-score is -3.48 (inactive) in test [8]; 0.0277 (inactive) in test [12]; 0.858 (inactive) in [13]; 12.7 (active) in test [14]; 2.61 (inactive) in test [16].

With `C=CCN1C(=O)[C@]2(O[C@H](CCn3cc([C@H](O)c4ccccc4)nn3)[C@@H]([Si](C)(C)c3ccc(OC)cc3)[C@@H]2C)c2cc(N3CCOC3=O)ccc21`, the composite z-score in test [1] was 0.264; in test [2], 0.443; in test [3], -0.154; in test [4] it was -0.213; in [5] it was -0.74; in [6], 0.579. The composite z-score in test [7] was 1.16; in [9], -0.297; in [10], -0.0128; in [11], 1.37; in test [15] it was 1.41. Also, the z-score in test [8] was -2.7 (inactive); in [12] it was 0.326 (inactive); in test [13], 0.155 (inactive); in test [14], 4.47 (inactive); in [16] it was 1.75 (inactive).

Regarding `CC(C)CNC(=O)[C@@H]1c2ccccc2C(=O)N(Cc2ccc(OC(F)(F)F)cc2)[C@H]1c1ccc(CO)cc1`, the composite z-score in test [1] is -0.0768; in [2], 0.849; in [3], -0.0095; in [4] it was 0.34; in test [5], 0.988; in test [6], 1.15. For the same molecule, the composite z-score was 1.21 in [7]; 0.941 in test [9]; -0.206 in test [10]; 1.54 in [11]; 3.01 in test [15]. For the same molecule, the z-score in test [8] is -2.61 (inactive); in test [12], -1.87 (inactive); in test [13] it was -2.91 (inactive); in test [14] it was -1.06 (inactive); in test [16], 3.96 (inactive).

Consider `C=C(COC)/C(=C/C[C@H](OC(C)=O)c1ccc(CO)o1)c1cnc2ccccc2c1`, for which the composite z-score in test [1] is -0.17; in [2], 1.29; in test [3], -0.0316; in [4], 0.665; in [5] it was 1.4; in test [6] it was 0.64. Further, the composite z-score in [7] was 1.01; in test [9] it was 0.314; in test [10] it was -0.0024; in test [11] it was 1.41; in [15] it was 2.48. The z-score in test [8] is -0.524 (inactive); in test [12] it was -0.342 (inactive); in test [13] it was -0.897 (inactive); in test [14], -1.06 (inactive); in test [16] it was 1.15 (inactive).

With `O=C(O)[C@H]1C[C@H]2C(=O)NCC(=O)N2[C@H]1c1cccc(OCCO)c1`, the composite z-score is 2.86 in test [1]; 0.942 in test [2]; 0.0568 in test [3]; -0.213 in [4]; 0.29 in test [5]; 1.41 in test [6]. The composite z-score in test [7] was 0.986; in test [9], 1.98; in [10], 0.745; in test [11], 1.23; in test [15], 1.51. Besides, the z-score in test [8] is 5.62 (inactive); in test [12], -1.63 (inactive); in test [13], -2.01 (inactive); in test [14], -1.11 (inactive); in [16], 2.5 (inactive).

`CC(=O)NCCCC[C@@H]1NC(=O)[C@@H]2C[C@H](C(=O)O)[C@H](c3cccc(OCCO)c3)N2C1=O`: the composite z-score was -0.16 in [1]; 0.619 in test [2]; -0.112 in test [3]; 0.321 in test [4]; 0.124 in [5]; 0.0677 in test [6]. Also, the composite z-score in test [7] was 1.31; in test [9], 0.199; in test [10] it was -0.153; in test [11], 1.55; in test [15], 0.654. The z-score in test [8] is 0.356 (inactive); in test [12] it was 1.18 (inactive); in test [13], -0.201 (inactive); in [14] it was 1.46 (inactive); in test [16] it was 0.809 (inactive).

Consider `CC(C)CCC[C@@H](C)[C@H]1CC[C@@]2(C)C3=C(CC[C@]12C)[C@@]1(C)CC[C@H](OC(=O)CCl)C(C)(C)C1CC3` (some centres not stated), for which the composite z-score was -0.503 in test [1]; 0.331 in test [2]; -0.0787 in test [3]; 0.422 in test [4]; 0.753 in [5]; 0.0429 in [6]. Moreover, the composite z-score was 0.59 in test [7]; 0.104 in test [9]; -0.0237 in test [10]; -0.132 in test [11]; 0.424 in test [15]. Moreover, the z-score in test [8] was -0.0513 (inactive); in test [12], -0.0688 (inactive); in [13], -0.178 (inactive); in test [14], -0.208 (inactive); in test [16], 3.26 (inactive).

For the molecule `O=S(=O)(c1ccc(F)cc1)N1C[C@@H]2[C@H](c3ccccc31)[C@@H](CO)N2Cc1ccccc1Cl`, the molecule was classed as inactive in test [17], in test [18] and in test [19].

As for `C=C(COC)C(=O)CC[C@@H](OC(=O)c1ccccc1-c1ccccc1C(=O)O)c1cccc(OCCO)c1`, the composite z-score in test [1] was -0.124; in [2] it was 0.098; in test [3], -0.14; in [4], 0.457; in [5] it was -0.66; in test [6] it was 0.691. Also, the composite z-score is 0.137 in test [7]; -0.0665 in test [9]; -0.0645 in test [10]; 0.437 in [11]; 0.132 in test [15]. Besides, the z-score was 0.658 (inactive) in test [8]; 0.586 (inactive) in [12]; -1.51 (inactive) in test [13]; -0.409 (inactive) in test [14]; 0.826 (inactive) in [16].

On to `CC(C)C[C@@H]1NC(=O)[C@@]23C(=O)N[C@@H](Cc4ccccc4)C2[C@H](C)[C@@]2(C)O[C@H]2C3/C=C/C/C=C\CNC(=O)[C@H](Cc2ccccc2)NC1=O` (some centres not stated), for which the composite z-score in test [1] is -0.215; in test [2], -0.215; in test [3], -0.101; in test [4], -0.0045; in [5], 0.245; in [6] it was 0.974. The composite z-score in test [7] came out at 0.897; in test [9] it was 0.0017; in test [10] it was 0.03; in test [11], 0.911; in [15], 0.574. Further, the z-score in [8] is 0.259 (inactive); in test [12], -0.664 (inactive); in test [13], -19.9 (active); in [14] it was -0.602 (inactive); in test [16], 2.08 (inactive).
